Assay outcomes as filed in PubChem.
GC-B act – GC-B (human) receptor activation. HEK293-GC-B cells, CNP EC30, cGMP TR-FRET; 0% at EC30 CNP, 100% saturating CNP. activation, % at 10 µM. P20594. hit rate 0.11% among 370,000. AID 1920062;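 active = activation at 10 µM reaching about 35% in either raw or pattern-adjusted values, limit read from the data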
ADAM10 inh – inhibits human ADAM10; inhibition, % at 7 µM; AID 720582; recombinant ADAM10, EDANS/DABCYL FRET peptide cleavage, 3 h; O14672; hit rate 0.62% among 370,000;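 active = inhibition above a per-campaign cutoff equal to the mean of compounds falling between control-based bounds plus 3 SD, cut at about 20% in these data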;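 note: 0% = DMSO wells while the 100% control is not disclosed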
Target sequence (O14672 214-748 limits assumed): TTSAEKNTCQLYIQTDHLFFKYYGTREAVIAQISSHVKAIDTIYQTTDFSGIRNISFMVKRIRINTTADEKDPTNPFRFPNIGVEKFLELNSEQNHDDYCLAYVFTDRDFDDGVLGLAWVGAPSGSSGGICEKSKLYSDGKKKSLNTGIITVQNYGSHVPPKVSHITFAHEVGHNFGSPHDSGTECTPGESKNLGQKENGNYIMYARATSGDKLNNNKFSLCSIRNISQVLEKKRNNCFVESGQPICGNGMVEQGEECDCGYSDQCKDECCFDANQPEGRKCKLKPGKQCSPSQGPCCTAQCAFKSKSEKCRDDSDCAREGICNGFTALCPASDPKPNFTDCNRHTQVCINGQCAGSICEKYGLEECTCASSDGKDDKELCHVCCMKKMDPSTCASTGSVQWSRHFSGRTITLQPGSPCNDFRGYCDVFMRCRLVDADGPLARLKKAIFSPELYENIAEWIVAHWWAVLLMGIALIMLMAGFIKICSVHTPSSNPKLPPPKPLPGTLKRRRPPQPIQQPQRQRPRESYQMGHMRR
ADAM17 inh – inhibits human ADAM17; P78536; recombinant ADAM17, EDANS/DABCYL FRET peptide cleavage; inhibition, % at 6.95 µM; hit rate 0.83% among 370,000; AID 720648;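 active = inhibition above the mean of compounds lying between control limits plus 3 SD, set per campaign, cut at about 8.5% in these data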;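 note: 0% = DMSO-only wells as the low control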
NPR1 activator – GC-A (human) enzyme activation. P16066. activation, % at 10 µM. HEK293 GC-A cells, cGMP TR-FRET, EC30 ANP; 0% at EC30 ANP, 100% saturating ANP. hit rate 0.14% among 370,000; in the data active = activation above about 40%
ADAM10 counter – inhibits human ADAM10 in ADAM17 exosite counter-screen. inhibition, % at 6.95 µM. AID 743256. hit rate 47% among 2,900. shares compounds with ADAM17 inh. recombinant ADAM10, EDANS/DABCYL FRET peptide cleavage, 3 h;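 active = mean inhibition over the triplicate runs exceeds the activity threshold set in the earlier primary screen, cut at about 20% in these data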;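 note: 0% = DMSO wells and 100% = marimastat wells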
ADAM17 confirm – confirmation of inhibitors of human ADAM17. recombinant ADAM17, EDANS/DABCYL QFRET peptide cleavage. hit rate 65% among 2,900. AID 743257. shares compounds with ADAM17 inh. inhibition, % at 6.95 µM;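 active = mean inhibition across replicates above the hit cutoff set in the primary screen, cut at about 8.5% in these data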;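 note: 0% = DMSO wells and 100% = marimastat wells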
An asterisk follows results filed as active; / = no result shown. Shown are actives, neighbours in structure and some others; about 1.3% of the full set was active somewhere.

SMILES | GC-B act | ADAM10 inh | ADAM17 inh | NPR1 activator | ADAM10 counter | ADAM17 confirm
COc1ccc(CC(=O)NNC(=S)Nc2ccccc2)cc1Cl | 2.2 | 4.5 | 0.0 | 3.8 | / | /
COc1ccc([C@H]2CC(=O)C=C(c3ccc(F)cc3OCc3ccccc3)C2)cc1OC | 31.2 | 18.4 | 9.8* | 27.0 | 10.6 | 6.1
Cc1ccc(-c2cc(C(F)(F)F)n3nc(C(=O)N4CCN5CCCC5C4)cc3n2)cc1 (centres undefined) | 7.2 | -54.2 | -20.5 | 8.1 | / | /
COc1ccc(Nc2c(-c3cccc(OC)c3)nc3nc(C)cc(C)n23)cc1 | 29.4 | -18.2 | -7.9 | 33.3 | / | /
CCCCCCCCN1C(=O)[C@@H](CC(=O)N2CCC(c3ccccc3)CC2)C[C@@]2(C(=O)OC)C1=C[C@H](COCc1ccccc1)O[C@@H]2C | 9.3 | 7.7 | -0.1 | -4.9 | / | /
O=[N+]([O-])c1ccc(N/N=C/c2c[nH]c3ccccc23)cc1 | -20.3 | 17.0 | 9.6* | -13.2 | 16.7 | 8.2
CNC(=O)N(C1=NCC(C)(C)S1)c1ccc(F)c(Cl)c1 | -7.6 | 11.1 | 9.2* | 11.3 | 8.5 | 5.8
C[C@@H]1CN([C@H](C)CO)C(=O)c2cc(NC(=O)Cc3cn(C)c4ccccc34)ccc2O[C@H]1CN(C)C(=O)Nc1ccc2c(c1)OCO2 | 6.1 | 17.8 | 13.7* | 1.1 | 5.0 | 4.8
CC(C)C[C@H](NC(=O)c1[nH]cnc1C(=O)Nc1ccccc1)C(=O)OC(C)(C)C | -2.5 | 27.2* | 14.0* | 0.7 | 40.5* | 20.2*
O=C(NC1CC1)c1ccc2nc([C@H]3C[C@H](O)[C@@H](CO)O3)[nH]c2c1 | 2.9 | 0.3 | 2.8 | 0.5 | / | /
COC(=O)[C@]12CCCCC=C1N(Cc1ccccc1)C(=O)[C@H](CC(=O)NCCCN1CCCC1=O)C2 | 5.7 | -14.6 | 0.3 | -0.3 | / | /
CCc1ccc(NC(=O)COC(=O)/C=C/c2ccco2)cc1 | 0.5 | 4.7 | 11.3* | -3.8 | 1.6 | 4.3
CCOC(=O)[C@H]1[C@H]2COc3ccc(Br)cc3[C@@H]2N2C(=O)CN(Cc3ccc(C)cc3)C(=O)[C@@]12C | -6.6 | 16.4 | 9.6* | -4.8 | 28.1* | 16.8*
CCOC(=O)C1CCCN(C(=O)c2ccc(F)c(Cl)c2)CC1 (centres undefined) | -4.8 | -8.2 | -2.6 | -0.7 | / | /
O=C(Cc1ccc([N+](=O)[O-])cc1)N/N=C/c1cccnc1 | 6.7 | -2.6 | -1.6 | 6.3 | / | /
CCOC(=O)C1=C(O)/C(=C\c2cccs2)N=C1C | -3.9 | 16.2 | 10.0* | -7.1 | 0.7 | 3.9
CCCCNC(=O)N1CCCC1C(=O)Nc1cccc(OC)c1 (centres undefined) | 7.0 | -6.1 | 0.5 | -1.0 | / | /
CN1C(C(=O)Nc2cccc(O)c2)=CC(c2cccs2)=NS1(=O)=O | -6.9 | 13.1 | 9.7* | -0.7 | 18.2 | 7.3
O=[N+]([O-])c1ccc2nc(NN=Cc3ccc(O)cc3)sc2c1 | -10.7 | 6.5 | 3.1 | 0.2 | / | /
Cc1cc(C(=O)COC(=O)CC2Sc3ccccc3NC2=O)c(C)n1-c1ccc(Br)cc1 (centres undefined) | -0.4 | 13.3 | 8.8* | -6.6 | 7.3 | 7.6
CC(=O)c1cccc(NC(=O)CN(c2ccc(C)cc2)S(=O)(=O)c2cccc3nonc23)c1 | -5.0 | 22.8* | 11.8* | -3.9 | 25.2* | 15.1*
CCn1c(C(=O)O)c(CC(=O)Nc2ccccc2OC)c2ccccc21 | -5.3 | -6.8 | 2.7 | 4.6 | / | /
CC(C)(C)c1csc(NNC(=O)c2ccc(Br)cc2)n1 | 3.6 | 19.5 | 8.7* | 1.8 | -5.3 | 4.0
CC[C@@H]1C=C(C(=O)O)[C@H](c2ccc(Cl)cc2)N1S(=O)(=O)c1ccc(C)cc1 | -1.6 | 1.3 | 8.6* | 1.5 | 9.7 | 5.3
COc1ccc(CCNC(=O)Nc2ccc3c(c2)[C@@]2(CC(=O)N(CC(C)C)C2c2ccccc2)C(=O)N3C)cc1OC (some centres undefined) | 5.2 | -1.2 | -4.9 | 5.2 | / | /
SMILES | GC-B act | ADAM10 inh | ADAM17 inh | NPR1 activator | ADAM10 counter | ADAM17 confirm
CC(C)(C)c1ccc(Oc2cccc(C3CC(=O)C(C4NCCc5ccccc54)C(=O)C3n3cncn3)c2)cc1 (centres undefined) | 7.3 | 6.1 | -0.3 | 5.0 | / | /
O=C(CCC(=O)OCC(=O)c1ccccc1)Nc1cccc2cccnc12 | -1.0 | 18.2 | 8.7* | -1.9 | 0.1 | 0.6
CC1CN(S(=O)(=O)c2ccc(NC(=O)c3cc(-c4ccccc4O)n[nH]3)cc2)CC(C)O1 (centres undefined) | -9.9 | 23.6* | 11.8* | -12.1 | 18.4 | 14.1*
CC(OC(=O)c1cc(S(=O)(=O)Nc2ccc(F)cc2)ccc1Cl)C(=O)Nc1ccc2c(c1)OCCO2 (centres undefined) | -1.2 | 12.3 | 9.8* | 1.4 | 11.7 | 8.5
CC(C)CNc1ncnc2c1ncn2[C@H]1CN(CCN2CCOCC2)C[C@@H](CO)O1 | 3.8 | -19.7 | -3.8 | -3.2 | / | /
COc1ccc(OC)c(NC(=O)COC(=O)c2c3c(nc4ccccc24)CCCC3)c1 | 10.4 | 9.1 | 10.9* | 10.4 | 15.9 | 14.3*
COc1ccc2c(c1)[C@H]1[C@H](CO2)[C@H](c2ccccc2)[C@]2(C)C(=O)Nc3cc(F)ccc3C(=O)N12 | -10.7 | 13.4 | 10.0* | -6.2 | -9.7 | -0.5
COC(=O)[C@]12C[C@H](CC(=O)NCCc3ccccc3OC)C(=O)N(Cc3ccccc3)C1=C[C@H](C1CCCC1)O[C@@H]2C | -8.9 | 11.5 | 4.2 | -6.7 | / | /
C[C@@H](NC(=O)c1nc[nH]c1C(=O)N[C@@H](Cc1ccccc1)C(=O)OC(C)(C)C)c1ccccc1 | 8.3 | 19.0 | 10.0* | 1.2 | 32.8* | 14.1*
CC1CC(C)CN(c2nc(NCc3ccco3)nc(N)c2[N+](=O)[O-])C1 (centres undefined) | -0.9 | -0.4 | 0.5 | -2.3 | / | /
Cc1ccc(S(=O)(=O)N(C)c2ccc(C(=O)Nc3ccccn3)cc2)cc1 | -1.2 | 8.6 | 3.7 | -3.0 | / | /
Cc1ccc(-n2nnnc2SCC(=O)Nc2ccccc2N2CCCCC2)cc1C | 2.5 | 4.3 | 2.9 | -2.0 | / | /
CSCCC(NC(=O)c1cccc(S(=O)(=O)N2CCOCC2)c1)c1nc2ccccc2[nH]1 (centres undefined) | 1.0 | 2.5 | 10.3* | -0.6 | 13.6 | 6.9
COC(=O)c1ccc(C2/C(=C(/O)c3ccc4c(c3)CC(C)O4)C(=O)C(=O)N2Cc2ccncc2)cc1 (centres undefined) | 3.0 | -8.0 | -3.8 | 3.7 | / | /
CCCC(=O)N1CC2(C)CN(C(=O)CCC)CC(CCC)(C1)C2=O | -7.7 | 7.7 | 12.3* | -5.0 | 5.2 | 4.8
CCCOC(=O)c1ccc(Oc2cn[nH]c2-c2ccc(OCC)cc2O)cc1 | 8.3 | 7.6 | 9.8* | -3.0 | 17.2 | 12.1*
Cc1ccc(S(=O)(=O)N2[C@H](c3ccccc3)CC(=O)[C@@H]3CN(S(=O)(=O)c4ccccc4C)[C@H](c4ccccc4)C[C@@H]32)cc1 | 10.5 | -10.1 | -3.2 | 1.3 | / | /
O=C(COC(=O)C1CCN(c2ccc(C(F)(F)F)cn2)CC1)Nc1ncc(Cl)cc1Cl | -1.4 | -8.2 | -1.4 | -5.5 | / | /
Cc1ccc([C@@H]2[C@@H]3C(=O)N(c4ccccc4)C(=O)[C@@H]3[C@]3(C)C(=O)N(Cc4ccccn4)CC(=O)N23)o1 | 1.0 | 6.8 | -3.8 | 4.1 | / | /
Cc1cccc(-c2cccc3c4c([nH]c23)[C@@H]2C[C@H](N(C)C(=O)Nc3ccccc3)[C@H]([C@H](C)O)C(=O)N2CC4)c1 | -5.0 | -74.8 | -22.5 | -4.7 | / | /
Cc1ccc(N(CC(=O)Nc2ccc3c(c2)OCCO3)S(=O)(=O)c2c(C)noc2C)cc1 | -3.0 | 13.6 | 4.9 | -4.1 | / | /
CC(=O)Nc1cc(C(=O)OCC(=O)c2ccc(C)cc2)ccc1C | -7.0 | -0.1 | -1.6 | 7.4 | / | /
